Calls of active or inactive are those of the source. How the source made its calls: active means hit-call score of the fitted dose curve at least 0.9, where 1 is the maximum; inactive means score below 0.9.
What was measured:
Conditions in all cases: mRNA level, 48 h; actives raise or lower the signal
[1] = read-out: DNA damage-inducible transcript 3 (DDIT3), DDIT3 (gene 1649); test: LTEA_HepaRG_DDIT3: Life Technologies and Expression Analysis (LTEA) Assay for DNA damage-inducible transcript 3 (DDIT3) using HepaRG (AID 2283488)
Procedure, shortened: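 Cells are human HepaRG liver cells treated for 48 h with eight half-log concentrations up to 100 uM in 0.5% DMSO. Transcript levels come from qRT-PCR normalized to three housekeeping genes, with activity fitted in both directions relative to vehicle.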

[2] = read-out: Early growth response protein 1 (EGR1) transcription factor, EGR1 (gene 1958); test: LTEA_HepaRG_EGR1: Life Technologies and Expression Analysis (LTEA) Assay for Early growth response protein 1 (EGR1) transcription factor using HepaRG (AID 2283490)
Procedure, shortened: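 HepaRG, 48 h exposure, 8-pt half-log series from 100 uM, 0.5% DMSO vehicle; EGR1 transcript by TaqMan qRT-PCR (Fluidigm array), housekeeping-normalized; bidirectional fit relative to DMSO baseline.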

[3] = read-out: Ezrin (EZR), EZR (gene 7430); test: LTEA_HepaRG_EZR: Life Technologies and Expression Analysis (LTEA) Assay for Ezrin (EZR) using HepaRG (AID 2283491)
Procedure, shortened: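 Read-out is EZR transcript level by qRT-PCR, normalized to three housekeeping genes and fitted bidirectionally against the DMSO control. Human HepaRG cells received test chemicals for 48 h at eight half-log concentrations up to 100 uM in 0.5% DMSO.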

[4] = read-out: Cytochrome P450 3A7 (Homo sapiens) (UniProt P24462); test: LTEA_HepaRG_CYP3A7: Life Technologies and Expression Analysis (LTEA) Assay for CYP3A7 using HepaRG (AID 2283492)
Procedure, shortened: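 qRT-PCR of CYP3A7 in HepaRG lysates after 48 h treatment; concentration-response (8 points, max 100 uM) analysed bidirectionally relative to 0.5% DMSO controls.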

[5] = read-out: Fatty Acid-Binding Protein 1 (FABP1), FABP1 (gene 2168); test: LTEA_HepaRG_FABP1: Life Technologies and Expression Analysis (LTEA) Assay for Fatty Acid-Binding Protein 1 (FABP1) using HepaRG (AID 2283494)
Procedure, shortened: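 qRT-PCR readout of FABP1 transcript (normalized to three housekeeping genes) after 48 h chemical exposure of HepaRG cells; eight concentrations, half-log steps, max 100 uM, 0.5% DMSO vehicle; gain or loss fitted relative to DMSO baseline.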

[6] = read-out: Cytochrome P450 4A22 (Homo sapiens) (UniProt Q5TCH4); test: LTEA_HepaRG_CYP4A22: Life Technologies and Expression Analysis (LTEA) Assay for Cytochrome P450 4A22 (CYP4A22) using HepaRG (AID 2283495)
Procedure, shortened: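 Concentration-response (8 points, max 100 uM, 0.5% DMSO) in human HepaRG liver cells after 48 h exposure. CYP4A22 mRNA by TaqMan qRT-PCR with housekeeping-gene normalization.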

[7] = read-out: Cytochrome P450 7A1 (Homo sapiens) (UniProt P22680); test: LTEA_HepaRG_CYP7A1: Life Technologies and Expression Analysis (LTEA) Assay for Cytochrome P450 7A1 (CYP7A1) using HepaRG (AID 2283496)
Procedure, shortened: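 HepaRG, 48 h exposure, 8-pt half-log series from 100 uM, 0.5% DMSO vehicle, duplicates. Readout: TaqMan qRT-PCR mRNA vs three housekeeping genes; bidirectional curve fit against DMSO baseline.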

[8] = read-out: Glutathione S-Transferase (GSTA2), GSTA2 (gene 2939); test: LTEA_HepaRG_GSTA2: Life Technologies and Expression Analysis (LTEA) Assay for Glutathione S-Transferase (GSTA2) using HepaRG (AID 2283497)
Procedure, shortened: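 qRT-PCR readout of GSTA2 transcript, normalized to three housekeeping genes, fitted bidirectionally against 0.5% DMSO baseline. Differentiated HepaRG cells received compound for 48 h at 8 concentrations (top 100 uM, half-log steps).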

[9] = read-out: Glutamate-cysteine ligase catalytic (GCLC), GCLC (gene 2729); test: LTEA_HepaRG_GCLC: Life Technologies and Expression Analysis (LTEA) Assay for Glutamate-cysteine ligase catalytic (GCLC) using HepaRG (AID 2283498)
Procedure, shortened: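 HepaRG, 48 h exposure, 8-pt half-log series from 100 uM, 0.5% DMSO vehicle; TaqMan qRT-PCR for GCLC mRNA, housekeeping-normalized; bidirectional curve fit vs DMSO baseline.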

[10] = read-out: growth arrest and DNA damage 45 (GADD45G), GADD45G (gene 10912); test: LTEA_HepaRG_GADD45G: Life Technologies and Expression Analysis (LTEA) Assay for growth arrest and DNA damage 45 (GADD45G) using HepaRG (AID 2283499)
Procedure, shortened: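 Concentration-response in HepaRG: 48 h dosing, 0.5% DMSO, highest level 100 uM. GADD45G expression by qRT-PCR, normalised to endogenous controls; bidirectional fit to DMSO.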

[11] = read-out: Glutamate-cysteine ligase regulatory (GCLM), GCLM (gene 2730); test: LTEA_HepaRG_GCLM: Life Technologies and Expression Analysis (LTEA) Assay for Glutamate-cysteine ligase regulatory (GCLM) using HepaRG (AID 2283500)
Procedure, shortened: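 Endpoint is GCLM transcript level by qRT-PCR, normalized to three housekeeping genes, after 48 h chemical exposure of human HepaRG cells (0.5% DMSO vehicle, top 100 uM, half-log dilutions). Fitting was bidirectional relative to DMSO.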

[12] = read-out: Glutathione S-transferase M3 (GSTM3), GSTM3 (gene 2947); test: LTEA_HepaRG_GSTM3: Life Technologies and Expression Analysis (LTEA) Assay for Glutathione S-transferase M3 (GSTM3) using HepaRG (AID 2283501)
Procedure, shortened: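 Expression of GSTM3 is determined by qRT-PCR in human liver HepaRG cells treated 48 h with an 8-point half-log range from 100 uM in 0.5% DMSO.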

[13] = read-out: Heat shock 70 kDa protein 1 (HSPA1A), gene 3303; test: LTEA_HepaRG_HSPA1A: Life Technologies and Expression Analysis (LTEA) Assay for Heat shock 70 kDa protein 1 (HSPA1A) using HepaRG (AID 2283502)
Procedure, shortened: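 Cells were plated and cultured for 48 h, then switched to serum-free induction medium. Chemicals were added at eight half-log concentrations up to 100 uM for 48 h. RNA was then isolated and HSPA1A measured by qRT-PCR with bidirectional curve fitting against DMSO.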

[14] = read-out: Hypoxia-inducible factor 1-alpha (Homo sapiens) (UniProt Q16665); test: LTEA_HepaRG_HIF1A: Life Technologies and Expression Analysis (LTEA) Assay for Hypoxia-inducible factor 1 (HIF1A) Trancription factor using HepaRG (AID 2283503)
Procedure, shortened: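 HIF1A transcript level read by qRT-PCR (ACTB, GAPDH, POLR2A normalization) after 48 h chemical exposure of HepaRG cultures. Eight half-log concentrations, top 100 uM, 0.5% DMSO vehicle, duplicates; bidirectional curve fit against DMSO baseline.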

[15] = read-out: 3-Hydroxy-3-Methylglutaryl-CoA Synthase 2 (HMGCS2), HMGCS2 (gene 3158); test: LTEA_HepaRG_HMGCS2: Life Technologies and Expression Analysis (LTEA) Assay for 3-Hydroxy-3-Methylglutaryl-CoA Synthase 2 (HMGCS2) using HepaRG (AID 2283504)
Procedure, shortened: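 This steatosis marker was read as HMGCS2 mRNA change in HepaRG cells treated 48 h with up to 100 uM chemical. Normalisation used housekeeping genes; activity in either direction was fitted relative to 0.5% DMSO vehicle.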

HGF (gene 3082) = test: LTEA_HepaRG_HGF: Life Technologies and Expression Analysis (LTEA) Assay for Hepatocyte Growth Facto (HGF) using HepaRG (AID 2283505)
Procedure, shortened: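 Using HepaRG monolayers kept in 0.5% DMSO, chemicals were tested in duplicate over eight half-log concentrations from 100 uM for 48 h. Endpoint: HGF mRNA change relative to DMSO, normalized to ACTB/GAPDH/POLR2A.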

[16] = read-out: Insulin Like Growth Factor 1 (IGF1), IGF1 (gene 3479); test: LTEA_HepaRG_IGF1: Life Technologies and Expression Analysis (LTEA) Assay for Insulin Like Growth Factor 1 (IGF1) using HepaRG (AID 2283506)
Procedure, shortened: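 Cells are thawed, plated and cultured 48 h, then exposed in duplicate to chemical (highest 100 uM, half-log steps, 0.5% DMSO) for another 48 h. Total RNA is analysed by Fluidigm qRT-PCR for IGF1 expression relative to vehicle.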

[17] = read-out: Intercellular Adhesion Molecule 1 (ICAM1), ICAM1 (gene 3383); test: LTEA_HepaRG_ICAM1: Life Technologies and Expression Analysis (LTEA) Assay for Intercellular Adhesion Molecule 1 (ICAM1) using HepaRG (AID 2283507)
Procedure, shortened: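 Using the human liver line HepaRG, compounds are tested in duplicate over 48 h at concentrations up to 100 uM. Expression is determined by TaqMan qRT-PCR, normalized to endogenous controls, and analysed relative to 0.5% DMSO vehicle.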

Measured: AC50

Sequence of Cytochrome P450 3A7 (Homo sapiens) (P24462 whole entry, looked up): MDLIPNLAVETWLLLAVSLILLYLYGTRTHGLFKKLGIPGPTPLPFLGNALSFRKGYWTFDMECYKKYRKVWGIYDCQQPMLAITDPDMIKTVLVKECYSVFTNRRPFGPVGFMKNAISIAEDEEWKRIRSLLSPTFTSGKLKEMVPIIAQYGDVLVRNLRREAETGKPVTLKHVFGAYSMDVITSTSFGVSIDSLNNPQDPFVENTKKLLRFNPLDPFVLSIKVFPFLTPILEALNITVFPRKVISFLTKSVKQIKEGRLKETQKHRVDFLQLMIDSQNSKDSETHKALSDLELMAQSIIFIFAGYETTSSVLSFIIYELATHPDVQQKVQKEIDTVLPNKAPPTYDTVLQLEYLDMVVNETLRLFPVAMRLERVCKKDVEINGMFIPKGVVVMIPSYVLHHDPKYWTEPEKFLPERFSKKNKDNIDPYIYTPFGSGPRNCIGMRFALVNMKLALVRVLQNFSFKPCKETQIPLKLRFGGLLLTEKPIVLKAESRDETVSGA
Sequence of Hypoxia-inducible factor 1-alpha (Homo sapiens) (Q16665 whole entry, looked up): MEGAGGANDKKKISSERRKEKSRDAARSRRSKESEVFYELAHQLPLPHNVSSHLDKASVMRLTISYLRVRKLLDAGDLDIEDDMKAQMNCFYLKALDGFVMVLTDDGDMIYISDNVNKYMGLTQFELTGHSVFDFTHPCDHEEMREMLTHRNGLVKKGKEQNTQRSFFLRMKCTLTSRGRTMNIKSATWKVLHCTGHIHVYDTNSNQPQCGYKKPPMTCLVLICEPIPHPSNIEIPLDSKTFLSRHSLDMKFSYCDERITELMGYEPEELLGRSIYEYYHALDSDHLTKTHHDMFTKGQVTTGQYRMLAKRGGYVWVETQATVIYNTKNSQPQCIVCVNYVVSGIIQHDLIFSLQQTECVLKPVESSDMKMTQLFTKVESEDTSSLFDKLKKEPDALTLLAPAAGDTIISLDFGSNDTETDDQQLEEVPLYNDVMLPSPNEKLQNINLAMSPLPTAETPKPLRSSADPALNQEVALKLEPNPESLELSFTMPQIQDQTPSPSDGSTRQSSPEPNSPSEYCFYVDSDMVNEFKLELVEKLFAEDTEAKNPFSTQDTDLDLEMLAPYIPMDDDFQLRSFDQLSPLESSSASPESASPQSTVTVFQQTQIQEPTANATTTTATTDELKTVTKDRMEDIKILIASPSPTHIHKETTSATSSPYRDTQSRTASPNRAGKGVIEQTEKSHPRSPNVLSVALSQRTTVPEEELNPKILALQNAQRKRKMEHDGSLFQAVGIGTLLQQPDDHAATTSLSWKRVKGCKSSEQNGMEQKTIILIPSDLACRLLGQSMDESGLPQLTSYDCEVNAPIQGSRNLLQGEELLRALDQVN

Oc1cc2ccccc2c2ccccc12
inactive: [1] | [2] | [3] | [4] | [5] | [6] | [8] | [9] | [10] | [11] | [12] | [13] | [14] | [15] | HGF (gene 3082) | [16] | [17]
active: [7] 3.01 µM

CCCCCCCCCCCCCCCS(=O)(=O)Oc1ccccc1
active: [4] 8.39 µM | [16] 27.5 µM
inactive: [1] | [2] | [3] | [5] | [6] | [7] | [8] | [9] | [10] | [11] | [12] | [13] | [14] | [15] | HGF (gene 3082) | [17]

CCCCC(CC)COC(=O)CCCCC(=O)OCc1ccccc1 (stereo not given)
inactive: [1] | [2] | [3] | [4] | [5] | [6] | [7] | [8] | [9] | [10] | [11] | [12] | [13] | [14] | [15] | HGF (gene 3082) | [16] | [17]

CCCCC(CC)COC(=O)CCCCC(=O)OCC(CC)CCCC (stereo not given)
inactive: [1] | [2] | [3] | [4] | [5] | [6] | [7] | [8] | [9] | [10] | [11] | [12] | [13] | [14] | [15] | HGF (gene 3082) | [16] | [17]

CN(C)C=O
inactive: [1] | [2] | [3] | [4] | [5] | [6] | [7] | [8] | [9] | [10] | [11] | [12] | [13] | [14] | [15] | HGF (gene 3082) | [16] | [17]

OCCC(F)(F)C(F)(F)C(F)(F)C(F)(F)C(F)(F)C(F)(F)F
inactive: [1] | [2] | [3] | [4] | [5] | [6] | [7] | [8] | [9] | [10] | [11] | [12] | [13] | [14] | [15] | HGF (gene 3082) | [16] | [17]

COCC(C)O (stereo not given)
inactive: [1] | [2] | [3] | [4] | [5] | [6] | [7] | [8] | [9] | [10] | [11] | [12] | [13] | [14] | [15] | HGF (gene 3082) | [16] | [17]

CC(C)CCCCCCOC(=O)CCCCC(=O)OCCCCCCC(C)C
inactive: [1] | [2] | [3] | [4] | [5] | [6] | [7] | [8] | [9] | [10] | [11] | [12] | [13] | [14] | [15] | HGF (gene 3082) | [16] | [17]

Cc1cc(CCN2CCN(c3nsc4ccccc34)CC2)cc2c1NC(=O)CC2(C)C
active: [1] 71.9 µM | [3] 9.92 µM | [4] 79.5 µM | [5] 69.7 µM | [6] 58.6 µM | [7] 80.6 µM | [8] 81.9 µM | [10] 76.8 µM | [11] 50 µM | [13] 50 µM | [15] 78 µM | [16] 70.5 µM
inactive: [2] | [9] | [12] | [14] | HGF (gene 3082) | [17]

CN1CCN(c2ccccc2/C=C2\SCCN(c3ccc(Cl)c(Cl)c3)C2=O)CC1
inactive: [4] | [8] | [9] | [10] | [11] | [12] | [14] | HGF (gene 3082)
active: [1] 50 µM | [2] 83 µM | [3] 50 µM | [5] 50 µM | [6] 15.8 µM | [7] 93.9 µM | [13] 71.9 µM | [15] 60.3 µM | [16] 12 µM | [17] 98.9 µM
